From PubChem BioAssay AID2061306 (National Center for Advancing Translational Sciences (NCATS), 2025) come the findings set out here.

Inconclusive results are not listed. Activity calls are given as the source filed them. Calls follow the shape of the dose curve; as a rule, active = well fitted inhibition curve with a large enough effect; inconclusive = small, poorly fitted or top-dose-only effect; inactive = flat fitted curve, though single readings scatter.

The assay is described as follows: Identification of antibody-drug conjugate (ADC) payloads which are substrates of ATP-binding cassette drug efflux transporters: ABCB1-HEK293-pcDNA cell line. The note with it: HEK293 empty-vector (pcDNA) control viability, CellTiter-Glo, 48 h. The source says:
Antibody-drug conjugates (ADCs) feature an antibody recognizing a specific protein joined to a potent toxic payload. Numerous antibody-drug conjugates have received FDA approval; however, clinical resistance arises. Resistance mechanisms include decreased expression or mutation of the antibody target, impaired payload release, or increased expression of ATP-binding cassette (ABC) efflux transporters associated with multidrug resistance. We therefore sought to characterize the interaction of ABC multidrug transporters with ADC payloads. We performed a high-throughput screen with 27 common ADC payloads using cells lines expressing ABC transporters P-glycoprotein (P-gp, encoded by ABCB1) or ABCG2 (encoded by ABCG2). Confirmatory assays were also performed using cells transfected to express P-gp, ABCG2, or MRP1 (encoded by ABCC1). Several commonly used ADC payloads were substrates of P-gp, including calicheamicin gamma1, monomethyl auristatin E, DM1, and DM4. All the pyrrolobenzodiazepines tested - SJG136, SGD-1882, SG2057, and SG3199 - were substrates of P-gp, ABCG2, and MRP1. […] These findings highlight the risk of transporter-mediated resistance with certain ADC payloads and underscore the importance of selecting payloads that evade ABC transporter recognition in future ADC development.
HEK-293 cells were transfected with empty vector (pcDNA) or vector containing the human ABCB1 (MDR-19), ABCG2 (R-5), or ABCC1 gene (MRP1) and were maintained in EMEM with 2 mg/mL G418 added to maintain transporter expression. The HeLa derivative KB-3-1 and the P-gp overexpressing KB-8-5-11 subline were maintained in DMEM; KB-8-5-11 additionally received 100 ng/mL colchicine. H460 parental cells were obtained from the Division of Cancer Treatment and Diagnosis Tumor Repository, National Cancer Institute at Frederick, MD and were cultured in RPMI. The ABCG2 expressing subline H460 MX20 was generated by selecting H460 cells in 20 nM mitoxantrone. Media in all cases was supplemented with 10% FBS and 1% penicillin-streptomycin. We explored 27 common ADC payloads, in two orthogonal, paired cell line sets-a drug selected and transfected set for each transporter--to identify substrates of the ABC transporters P-gp and ABCG2. Compounds were sourced from Levena Biopharma (San Diego, CA), Selleck Chem (Houston, TX), ChemieTek (Indianapolis, IN), or Microsource Discovery Systems (Gaylordsville, CT). Screening was performed as previously described. Briefly, cells were plated at a density of 500 cells/well in 1536 well plates with compounds added using a 1536-head pin tool (Kalypsys, San Diego CA). Cells were incubated with cytotoxic drugs and processed with CellTiter Glo reagent (Promega, Madison, WI) to determine viability after 48 hours. P-gp substrates were identified by comparing compound activity between paired sets of low-expressing (sensitive) and over-expressing (resistant) cell lines.
Background: Cellular ATP, detected with luciferase, serves as a proxy for viable cell number.
In the case of `CCN[C@H]1CO[C@@H](O[C@H]2[C@H](O[C@H]3C#C/C=C\C#C[C@]4(O)CC(=O)C(NC(=O)OC)=C3/C4=C\CSSSC)O[C@H](C)[C@@H](NO[C@H]3C[C@H](O)[C@H](SC(=O)c4c(C)c(I)c(O[C@@H]5O[C@@H](C)[C@H](O)[C@@H](OC)[C@H]5O)c(OC)c4OC)[C@@H](C)O3)[C@@H]2O)C[C@@H]1OC`, the Potency is 0.2 nM (active).
As to `COc1cccc2c1C(=O)c1c(O)c3c(c(O)c1C2=O)C[C@@](O)(C(=O)CO)C[C@@H]3O[C@H]1C[C@H](N)[C@H](O)[C@H](C)O1`, the Potency is 29.8 nM (active).
With `CCc1c2c(nc3ccc(O)cc13)-c1cc3c(c(=O)n1C2)COC(=O)[C@]3(O)CC`, the Potency is 4.7 nM (active).
With `CCN(C(C)=O)[C@H]1CO[C@@H](O[C@H]2[C@H](O[C@H]3C#C/C=C\C#C[C@]4(O)CC(=O)C(NC(=O)OC)=C3/C4=C\CSSSC)O[C@H](C)[C@@H](NO[C@H]3C[C@H](O)[C@H](SC(=O)c4c(C)c(I)c(O[C@@H]5O[C@@H](C)[C@H](O)[C@@H](OC)[C@H]5O)c(OC)c4OC)[C@@H](C)O3)[C@@H]2O)C[C@@H]1OC`, the Potency is 1.5 nM (active).
As to `CC(C)(C)OC(=O)Nc1ccc2[nH]c(C(=O)N3C[C@@H](CCl)c4c3cc(O)c3ccccc43)cc2c1`, the Potency was 8.4 nM (active).
Consider `COc1cc2cc(c1Cl)N(C)C(=O)C[C@H](O)[C@]1(C)O[C@H]1[C@H](C)C1C[C@@](O)(NC(=O)O1)[C@H](OC)/C=C/C=C(\C)C2`, for which the Potency is 2980 nM (active).
Take `COc1cccc2c1C(=O)c1c(O)c3c(c(O)c1C2=O)C[C@@](O)(C(=O)CO)C[C@@H]3O[C@H]1C[C@H]2[C@H](O[C@@H]3[C@@H](OC)OCCN32)[C@H](C)O1`: the Potency was 0.0334 nM (active).
As for `COc1ccc(C2=CN3C(=O)c4cc(OC)c(OCCCOc5cc6c(cc5OC)C(=O)N5C=C(c7ccc(N)cc7)C[C@@H]5C=N6)cc4N=C[C@H]3C2)cc1`, the figure is 1.3 nM (active); as for `CN(C)CCOc1ccc2[nH]c(C(=O)N3C[C@@H](CCl)c4c3cc(O)c3ccccc43)cc2c1`, 0.4 nM (active); as for `COC(=O)c1cc2c3c(cc(O)c2[nH]1)N(C(=O)c1cc2cc(OC)c(OC)c(OC)c2[nH]1)CC3CCl` (stereo not given), 0.4 nM (active).
